# According to the supplement of paper PMC10127200:
# Where a name gives a salt, the structure may show the parent alone.
# System: FB
# Assay: Euclidean distance of Cell Painting phenotypic profile (signed KS, 77 features) to DMSO centroid (dimensionless distance); higher = stronger phenotypic change vs DMSO (phenoactivity)
# Details: 48 h; 5 or 10 uM (library dependent)
# In short: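 Harmony extracted 77 features from 20X confocal images (9 fields/well) of stained cells, scoring each as a signed Kolmogorov-Smirnov statistic against same-plate vehicle wells. The cells, five cancer lines and a healthy fibroblast line, had received library compounds for 48 h at 10 or 5 uM depending on library, with 0.1% DMSO final. Phenoactivity is the Euclidean distance from each plate-position-corrected, correlation-weighted, top-dose replicate-averaged profile to the median vehicle profile.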
row,SMILES,Euclidean distance
1,CN1[C@@H]2CC[C@H]1C[C@@H](OC(=O)C(CO)c1ccccc1)C2 (some centres undefined) [Atropine sulfate monohydrate],0.688
2,CN1CCN(c2nc3ccccc3nc2Cl)CC1,0.897
3,O=C([O-])C(Cl)Cl.[Na+] [Sodium dichloroacetate (DCA)],0.681
4,CC(Cc1ccc(O)cc1)NCC(O)c1cc(O)cc(O)c1 (centres undefined) [Fenoterol hydrobromide],0.734
5,CCC(COC(=O)c1cc(OC)c(OC)c(OC)c1)(c1ccccc1)N(C)C (centres undefined) [Trimebutine],0.704
6,O=C/C=C/c1ccccc1 [Cinnamaldehyde],0.954
7,COc1ccc2c(c1)[nH]c1c(C)nccc12 [Harmine hydrochloride],1.58
8,CC(=O)OCC1=C(C(=O)O)N2C(=O)[C@@H](N)[C@H]2SC1 [7-Aminocephalosporanic acid],1
9,CN1c2ccccc2C(NCCCCCCC(=O)O)c2ccc(Cl)cc2S1(=O)=O (centres undefined) [Tianeptine sodium],1.05
10,CCCN1C[C@H](CSC)C[C@@H]2c3cccc4[nH]cc(c34)C[C@H]21 [Pergolide Mesylate],0.928
11,CC[C@H]1[C@@H]2C[C@H]3[C@@H]4N(C)c5ccccc5[C@]45C[C@@H]([C@@H]2[C@H]5O)N3[C@@H]1O [Ajmaline],0.914
12,Cc1cccc(C)c1NC1=NCCCS1 [Xylazine],0.632
13,Cn1c(CCCC(=O)O)nc2cc(N(CCCl)CCCl)ccc21 [Bendamustine],0.717
14,C[C@@H]1CC[C@@]2(OC1)O[C@H]1C[C@H]3[C@@H]4CC=C5C[C@@H](O[C@@H]6O[C@H](CO)[C@@H](O[C@@H]7O[C@@H](C)[C@H](O)[C@@H](O)[C@H]7O)[C@H](O)[C@H]6O[C@@H]6O[C@@H](C)[C@H](O)[C@@H](O)[C@H]6O)CC[C@]5(C)[C@H]4CC[C@]3(C)[C@H]1[C@@H]2C [Dioscin],1.29
15,CCNC1(c2cccs2)CCCCC1=O (centres undefined) [Tiletamine Hydrochloride],1.39
16,COc1cc(OC)c(OC)cc1C=O [Asaraldehyde],1.31
17,OC(c1ccccc1)(c1ccccc1)C1CCNCC1 [Azacyclonol],3.06

row,SMILES,Euclidean distance
1,O=C1CCC[C@@H]2[C@H]3CCCN4CCC[C@@H](CN12)[C@@H]34 [(+)-Matrine],1.03
2,COc1ccc(CN2CCNCC2)c(OC)c1OC [Trimetazidine dihydrochloride],0.719
3,CC[C@H](C)[C@H]1O[C@]2(C=C[C@@H]1C)C[C@@H]1C[C@@H](C/C=C(\C)[C@@H](O[C@H]3C[C@H](OC)[C@@H](O[C@H]4C[C@H](OC)[C@@H](O)[C@H](C)O4)[C@H](C)O3)[C@@H](C)/C=C/C=C3\CO[C@@H]4[C@H](O)C(C)=C[C@@H](C(=O)O1)[C@]34O)O2.CO[C@H]1C[C@H](O[C@H]2[C@H](C)O[C@@H](O[C@@H]3/C(C)=C/C[C@@H]4C[C@@H](C[C@]5(C=C[C@H](C)[C@@H](C(C)C)O5)O4)OC(=O)[C@@H]4C=C(C)[C@@H](O)[C@H]5OC/C(=C\C=C\[C@@H]3C)[C@]54O)C[C@@H]2OC)O[C@@H](C)[C@@H]1O [Avermectin B1],1.1
4,C[C@]12N[C@H](Cc3ccccc31)c1ccccc12 [MK-801 (Dizocilpine)],0.635
5,CC(C)(C)c1cc(C=C(C#N)C#N)cc(C(C)(C)C)c1O [Tyrphostin 9],1.32
6,CCCN1C[C@H](CSC)C[C@@H]2c3cccc4[nH]cc(c34)C[C@H]21 [Pergolide mesylate],0.92
7,CN1[C@@H]2C[C@@H](OC(=O)[C@H](CO)c3ccccc3)C[C@H]1[C@@H]1O[C@@H]12 [Scopolamine HBr],0.816
8,C=CCN1CC[C@]23c4c5ccc(O)c4O[C@H]2C(=O)CC[C@@]3(O)[C@H]1C5 [Naloxone HCl],0.576
9,CCN(C)C(=O)Oc1cccc([C@H](C)N(C)C)c1 [Rivastigmine Tartrate],0.816
10,N#Cc1nn(-c2c(Cl)cc(C(F)(F)F)cc2Cl)c(N)c1[S+]([O-])C(F)(F)F (centres undefined) [Fipronil],1.05
11,COC(=O)C1=CCCN(C)C1 [Arecoline HBr],1.12
12,N[C@@H](Cc1ccc(N(CCCl)CCCl)cc1)C(=O)O [Melphalan],2.75
13,C[S+]([O-])CCCCN=C=S (centres undefined) [sulforaphane],2.33
14,Cc1ccc(-n2nccn2)c(C(=O)N2CCN(c3nc4cc(Cl)ccc4o3)CC[C@H]2C)c1 [Suvorexant (MK-4305)],0.9
15,COC(=O)C1=CCCN(C)C1 [Arecoline],1.01
16,CCN1CCN(C(=O)Cc2ccc(Nc3ncc(F)c(Nc4ccc(C(=O)Nc5ccccc5Cl)cc4)n3)cc2)CC1 [Aurora A Inhibitor I],3.33
17,CC(C)[C@]12O[C@H]1[C@@H]1O[C@]13[C@]1(O[C@H]1C[C@H]1C4=C(CC[C@@]13C)C(=O)OC4)[C@@H]2O [Triptolide (PG490)],4.12
